Data published in PubChem BioAssay AID1974 (The Scripps Research Institute Molecular Screening Center, 2009).
Out of some 300,000 compounds screened, about 3,200 (1.1%) were called active.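 The calls were made as follows: active = inhibition above the campaign mean inhibition plus 3 SD (cut at about 35% in these data); inactive = the rest.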 This excerpt belongs to a sample that is enriched for actives.

Each molecule was assayed against Glutathione S-transferase omega-1 (Homo sapiens) (UniProt P78417) (assay: inhibitors of recombinant GSTO1, primary screen, counter-screen for RBBP9 inhibitor project, biochemical, fluorescence polarization (AID 1974;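 also: 0% = GSTO1-1 with DMSO and 100% = wells lacking GSTO1-1 enzyme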)). Settings: recombinant GSTO1, activity-based probe fluorescence polarization; at 5.96 µM; active compounds read high.
Glutathione S-transferase omega-1 (Homo sapiens), sequence (P78417 whole entry, looked up): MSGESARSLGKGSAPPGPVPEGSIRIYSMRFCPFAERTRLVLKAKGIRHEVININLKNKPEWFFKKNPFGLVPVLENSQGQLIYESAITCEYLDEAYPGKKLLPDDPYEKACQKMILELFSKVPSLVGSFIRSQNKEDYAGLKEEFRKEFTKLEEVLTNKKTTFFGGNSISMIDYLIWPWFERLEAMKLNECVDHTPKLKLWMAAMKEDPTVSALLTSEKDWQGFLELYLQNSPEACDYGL

Structure (SMILES)	inhibition
O=C1NC(=O)N(c2ccccc2)C(=O)/C1=C/c1ccc([N+](=O)[O-])s1	38.7% (active)
Cc1cccc(N2C(=O)NC(=O)/C(=C\c3cnn(-c4ccccc4)c3)C2=O)c1	-2.05% (inactive)
CCN(CC)CCOC(=O)c1cc2cc(COC)ccc2o1	0.13% (inactive)
O=C1NC(=O)N(Cc2ccco2)C(=O)/C1=C\c1cccn1CCOc1ccccc1	18.6% (inactive)
COc1cccc(N2C(=O)NC(=O)/C(=C\c3cn(C)c4ccccc34)C2=O)c1	-0.1% (inactive)
CCCCCCN=C(CC)c1c(O)n(CCCC)c(=O)[nH]c1=O	-0.65% (inactive)
CCNc1nc2[nH]c(=O)c3c(c2s1)OC(N)=C(C#N)C3c1cccs1 (stereo not given)	40.5% (active)
N#CC1=C(N)Oc2c(c(=O)oc3ccccc23)C1c1ccccc1OC(=O)c1cccs1 (stereo not given)	-8.89% (inactive)
COc1cc(Cn2c(N)c(C(=O)NCc3ccco3)c3nc4ccccc4nc32)cc(OC)c1OC	-1.75% (inactive)
Cc1cc(C)cc(NC(=S)NC2CC3CCCC(C2)N3Cc2cccs2)c1 (stereo not given)	0.82% (inactive)
CCN1c2nc3c(C)cccn3c(=O)c2CC2(C(=O)N(C)C(=O)N(C)C2=O)C1C (stereo not given)	-4.29% (inactive)
O=C(O)COc1ccccc1/C=C1\C(=O)NC(=O)N(CCC2=CCCCC2)C1=O	41.1% (active)
Cc1ccc(-n2c(-c3ccc([N+](=O)[O-])cc3)nc3ccccc3c2=O)cc1	5.91% (inactive)
CCOC(=O)c1c(N)n(CCN2CCOCC2)c2nc3ccccc3nc12	-0.71% (inactive)
CCOC(=O)c1c(N)n(Cc2ccccc2)c2nc3ccccc3nc12	77.2% (active)
O=C1NC(=O)N(CCc2ccc(F)cc2)C(=O)/C1=C/C=C/c1ccccc1	-7.53% (inactive)
CC(=O)Nc1ccccc1C(=O)OCC(=O)c1cccc2ccccc12	-2.14% (inactive)
COc1cc2nc(N3CCN(C(=O)[C@@H]4CCCO4)CC3)nc(N)c2cc1OC	3.62% (inactive)
O=c1c2ccccc2nc(/C=C/c2ccco2)n1-c1ccccc1O	-8.4% (inactive)
Cc1ccc(N2C(=O)NC(=O)C(CCc3ccncc3)(Cc3cccc(Cl)c3Cl)C2=O)cc1 (stereo not given)	-2.83% (inactive)
